Measured values reported in PubChem BioAssay (NCI).
Compounds without any hit were thinned out: in the full panel of roughly 79,000, 15% have a hit. Active and inactive are the calls of the source. Rule as the data show it: active = growth inhibition above about 70%; inactive = the rest.

How the values were obtained:
[1] = NCI Yeast Anticancer Drug Screen. Data for the mec2-1 strain (AID 157); conditions: S. cerevisiae mec2-1 strain, hits give high values
How it was run: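 Readout is yeast growth inhibition, normalised to vehicle-treated controls, in the mec2-1 strain exposed to compound.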

[2] = NCI Yeast Anticancer Drug Screen. Data for the rad14 strain (AID 159);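 also: 0% = growth of vehicle-treated control cultures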; conditions: S. cerevisiae rad14 strain growth inhibition, hits give high values
How it was run: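 Test compounds were applied to a repair-deficient yeast strain. Its growth was then compared with that of cultures given vehicle alone, and inhibition was expressed relative to those controls.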

[3] = NCI Yeast Anticancer Drug Screen. Data for the sgs1 mgt1 strain (AID 161);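 also: 0% = growth of cultures given vehicle only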; conditions: S. cerevisiae sgs1 mgt1 strain, hits give high values
How it was run: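 Percent growth inhibition was derived by comparing compound-exposed mutant yeast with vehicle-exposed cultures. The strain carries alterations in DNA damage repair.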

[4] = NCI Yeast Anticancer Drug Screen. Data for the CLN2oe strain (AID 163);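 also: 0% = growth of vehicle-only control cultures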; conditions: S. cerevisiae CLN2oe strain, hits give high values
How it was run: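 Values reflect how much compound exposure reduced yeast growth, referenced to vehicle-exposed cells. Assay organism is a strain with a defined genetic change affecting cell-cycle control.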

[5] = NCI Yeast Anticancer Drug Screen. Data for the cln2 rad14 strain (AID 165);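 also: 0% = growth equal to vehicle treated cultures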; conditions: S. cerevisiae cln2 rad14 strain, hits give high values
How it was run: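 Relative to vehicle controls, growth inhibition of compound-treated cln2 rad14 yeast was recorded.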

[6] = NCI Yeast Anticancer Drug Screen. Data for the bub3 strain (AID 167); conditions: S. cerevisiae bub3 mutant strain, hits give high values
How it was run: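 Yeast carrying a defined mutation is treated with each compound, and growth is compared with that of vehicle-exposed cells to give inhibition.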

[7] = NCI Yeast Anticancer Drug Screen. Data for the wt2 strain (AID 169);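 also: 0% = growth of vehicle-treated yeast cultures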; conditions: S. cerevisiae wt2 strain growth inhibition, hits give high values
How it was run: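 Values express reduction in yeast growth under compound treatment, referenced to vehicle-treated cells.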

[8] = NCI Yeast Anticancer Drug Screen. Data for the mlh1 strain (AID 171);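 also: 0% = growth of vehicle-treated control cultures of the same strain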; conditions: S. cerevisiae mlh1 strain growth inhibition, hits give high values
How it was run: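 Steps: expose the defined-mutant yeast strain to compound; expose a parallel culture to vehicle; measure growth; express compound effect as inhibition relative to the vehicle culture.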

[9] = NCI Yeast Anticancer Drug Screen. Data for the sgs1 strain (AID 173);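 also: 0% = growth of vehicle-only control cultures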; conditions: S. cerevisiae sgs1 mutant, hits give high values
How it was run: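 Treat defined-mutant yeast with compound; measure growth; calculate inhibition relative to vehicle-treated cells.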

[10] = NCI Yeast Anticancer Drug Screen. Data for the mlh1 rad18 strain (AID 175); conditions: S. cerevisiae mlh1 rad18 strain growth inhibition, hits give high values
How it was run: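 Test agents were incubated with a yeast strain of defined genotype (DNA damage repair defect). Inhibition of growth was derived by comparison with vehicle-exposed cultures.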

[11] = NCI Yeast Anticancer Drug Screen. Data for the rad18 strain (AID 177); conditions: S. cerevisiae rad18 mutant growth inhibition, hits give high values
How it was run: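 A genetically defined yeast mutant impaired in DNA damage repair was treated with test compounds, then its growth was measured against cultures receiving vehicle alone.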

[12] = NCI Yeast Anticancer Drug Screen. Data for the rad52 strain (AID 147);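 also: 0% = growth of vehicle-treated control cultures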; conditions: S. cerevisiae rad52 mutant growth inhibition, hits give high values
How it was run: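 Screen used a yeast mutant impaired in DNA repair. After compound exposure, growth was measured. Values reflect inhibition compared with vehicle-treated cells.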

[13] = NCI Yeast Anticancer Drug Screen. Data for the wt1 strain (AID 149);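 also: 0% = growth of vehicle-treated wt1 cultures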; conditions: S. cerevisiae wt1 strain (SPY 50644) growth inhibition, hits give high values
How it was run: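 wt1 yeast, compound-treated; % growth inhibition vs vehicle control.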

[14] = NCI Yeast Anticancer Drug Screen. Data for the rad50EPP+ strain (AID 151);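 also: 0% = growth of vehicle-treated control cultures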; conditions: S. cerevisiae rad50 mutant strain, hits give high values
How it was run: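 Exposing the rad50EPP+ strain to each compound, growth was compared with vehicle-only cultures to give inhibition.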

[15] = NCI Yeast Anticancer Drug Screen. Data for the rad50 strain (AID 155);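 also: 0% = growth of vehicle-only cultures of the same strain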; conditions: S. cerevisiae rad50 strain growth inhibition, hits give high values
How it was run: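 Genetically altered yeast (DNA repair pathway); compound treatment; growth inhibition vs vehicle ctrl.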

[16] = at 5.0 µM (retest, dose inferred, filed as 0.5)
[17] = at 50.0 µM (retest, dose inferred, filed as 5.0)

Measured: growth inhibition

Cc1cc(Cl)nc2nc(Cl)c(N)cc12
inactive: [1]; at 100.0 µM 44% | [2]; at 1.2 µM 1% | [2]; at 3.7 µM 2% | [2]; at 11.0 µM 1% | [2]; at 33.0 µM 28% | [3]; [16] -11% | [3]; [17] 55% | [4]; at 1.2 µM 4% | [4]; at 3.7 µM 1% | [4]; at 11.0 µM 5% | [4]; at 33.0 µM 6% | [4]; at 100.0 µM 54% | [5]; [16] 29% | [5]; [17] 42% | [5]; at 50.0 µM 22.6% | [6]; at 1.2 µM -20% | [6]; at 3.7 µM -2% | [6]; [16] -24% | [6]; at 11.0 µM -4% | [6]; at 33.0 µM 1% | [6]; [17] 30% | [6]; at 50.0 µM 48.2% | [6]; at 100.0 µM 67% | [7]; at 1.2 µM -22% | [7]; at 3.7 µM -16% | [7]; at 11.0 µM -24% | [7]; at 33.0 µM 21% | [8]; at 1.2 µM -16% | [8]; at 3.7 µM -2% | [8]; at 11.0 µM -2% | [8]; at 33.0 µM 14% | [9]; at 1.2 µM -2% | [9]; at 3.7 µM -6% | [9]; at 11.0 µM -1% | [9]; at 33.0 µM 13% | [9]; at 100.0 µM 63% | [10]; [16] 11% | [11]; at 1.2 µM -29% | [11]; at 3.7 µM -24% | [11]; at 11.0 µM -10% | [11]; at 33.0 µM 35%
active: [2]; at 100.0 µM 78% | [3]; at 50.0 µM 73.5% | [7]; at 100.0 µM 94% | [8]; at 100.0 µM 80% | [10]; [17] 84% | [11]; at 100.0 µM 80%

Nc1cc(S(N)(=O)=O)ccc1SSc1ccc(S(N)(=O)=O)cc1N
active: [12]; at 100.0 µM 81% | [14]; at 33.0 µM 79% | [14]; at 100.0 µM 93% | [15]; at 50.0 µM 71.6% | [15]; at 100.0 µM 71% | [2]; at 100.0 µM 89% | [8]; at 100.0 µM 75% | [9]; at 100.0 µM 82% | [10]; at 50.0 µM 73% | [11]; at 100.0 µM 78%
inactive: [12]; at 1.2 µM 1% | [12]; at 3.7 µM 10% | [12]; at 11.0 µM 21% | [12]; at 33.0 µM 50% | [13]; at 1.2 µM 1% | [13]; at 3.7 µM -2% | [13]; at 11.0 µM 0% | [13]; at 33.0 µM 12% | [13]; at 100.0 µM 51% | [14]; at 1.2 µM -2% | [14]; at 3.7 µM 2% | [14]; at 11.0 µM 19% | [15]; at 1.2 µM 5% | [15]; at 3.7 µM 8% | [15]; [16] 13% | [15]; at 11.0 µM 22% | [15]; at 33.0 µM 33% | [15]; [17] 52% | [1]; at 1.2 µM 1% | [1]; at 3.7 µM 5% | [1]; [16] 9% | [1]; at 11.0 µM 12% | [1]; at 33.0 µM 29% | [1]; [17] 10% | [1]; at 50.0 µM 41.1% | [1]; at 100.0 µM 63% | [2]; at 1.2 µM 1% | [2]; at 3.7 µM -7% | [2]; at 11.0 µM 3% | [2]; at 33.0 µM 12% | [3]; [16] -7% | [3]; [17] 55% | [3]; at 50.0 µM 56.6% | [4]; at 1.2 µM 1% | [4]; at 3.7 µM -1% | [4]; at 11.0 µM 2% | [4]; at 33.0 µM 13% | [4]; at 100.0 µM 49% | [5]; [16] 16% | [5]; [17] 0% | [5]; at 50.0 µM 21.7% | [6]; at 1.2 µM -1% | [6]; at 3.7 µM 3% | [6]; [16] -21% | [6]; at 11.0 µM 9% | [6]; at 33.0 µM 21% | [6]; [17] 12% | [6]; at 50.0 µM 62.3% | [6]; at 100.0 µM 67% | [7]; at 1.2 µM -1% | [7]; at 3.7 µM -1% | [7]; at 11.0 µM 4% | [7]; at 33.0 µM 27% | [7]; at 100.0 µM 54% | [8]; at 1.2 µM 4% | [8]; at 3.7 µM 4% | [8]; at 11.0 µM 12% | [8]; at 33.0 µM 28% | [9]; at 1.2 µM 2% | [9]; at 3.7 µM 9% | [9]; at 11.0 µM 26% | [9]; at 33.0 µM 53% | [10]; [16] 5% | [10]; [17] 31% | [11]; at 1.2 µM -14% | [11]; at 3.7 µM 7% | [11]; at 11.0 µM 28% | [11]; at 33.0 µM 52%

C/C(=N\NC(=S)NC1CCCC1)c1ccccn1
inactive: [12]; at 1.2 µM -5% | [13]; at 1.2 µM 3% | [14]; at 1.2 µM -6% | [14]; at 3.7 µM 14% | [15]; at 1.2 µM -5% | [15]; [16] 23% | [1]; at 1.2 µM 2% | [1]; [16] 33% | [2]; at 1.2 µM -9% | [3]; [16] 13% | [4]; at 1.2 µM -6% | [5]; [16] 41% | [6]; at 1.2 µM -5% | [6]; at 3.7 µM 64% | [6]; [16] 9% | [7]; at 1.2 µM -3% | [8]; at 1.2 µM -3% | [9]; at 1.2 µM 0% | [10]; [16] 13% | [11]; at 1.2 µM -5%
active: [12]; at 3.7 µM 78% | [12]; at 11.0 µM 99% | [12]; at 33.0 µM 99% | [12]; at 100.0 µM 99% | [13]; at 3.7 µM 75% | [13]; at 11.0 µM 99% | [13]; at 33.0 µM 99% | [13]; at 100.0 µM 99% | [14]; at 11.0 µM 90% | [14]; at 33.0 µM 98% | [14]; at 100.0 µM 97% | [15]; at 3.7 µM 77% | [15]; at 11.0 µM 98% | [15]; at 33.0 µM 99% | [15]; [17] 99% | [15]; at 50.0 µM 79.2% | [15]; at 100.0 µM 98% | [1]; at 3.7 µM 77% | [1]; at 11.0 µM 99% | [1]; at 33.0 µM 99% | [1]; [17] 97% | [1]; at 50.0 µM 86% | [1]; at 100.0 µM 99% | [2]; at 3.7 µM 87% | [2]; at 11.0 µM 99% | [2]; at 33.0 µM 99% | [2]; at 100.0 µM 99% | [3]; [17] 99% | [3]; at 50.0 µM 92% | [4]; at 3.7 µM 84% | [4]; at 11.0 µM 99% | [4]; at 33.0 µM 99% | [4]; at 100.0 µM 99% | [5]; [17] 100% | [5]; at 50.0 µM 90.3% | [6]; at 11.0 µM 99% | [6]; at 33.0 µM 99% | [6]; [17] 98% | [6]; at 50.0 µM 91% | [6]; at 100.0 µM 99% | [7]; at 3.7 µM 71% | [7]; at 11.0 µM 99% | [7]; at 33.0 µM 99% | [7]; at 100.0 µM 99% | [8]; at 3.7 µM 71% | [8]; at 11.0 µM 98% | [8]; at 33.0 µM 98% | [8]; at 100.0 µM 98% | [9]; at 3.7 µM 79% | [9]; at 11.0 µM 99% | [9]; at 33.0 µM 99% | [9]; at 100.0 µM 99% | [10]; [17] 98% | [10]; at 50.0 µM 91.5% | [11]; at 3.7 µM 79% | [11]; at 11.0 µM 98% | [11]; at 33.0 µM 99% | [11]; at 100.0 µM 95%
